eIF4E 4G PPI – inhibitors of eIF4E and eIF4G interaction in translation initiation | TR-FRET eIF4E-eIF4GI(517-606) binding, 2 h | inhibition, % at 21.7 µM | actives 0.37% (n = 220,000) | AID 782;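 active = inhibition above about 30%, limit read from the data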;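 note: 0% = full FRET control wells and 100% = background wells lacking eIF4GI fragment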
TNF necrop inh – blocks TNF-alpha induced death of Jurkat FADD-/- cells | Jurkat FADD-/- TNF necroptosis rescue, ATP luminescence, 24 h; 0 = TNF only, 100 = no-TNF cells | activation (protection from cell death), % at 10 µM | actives 0.068% (n = 220,000);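 active = activation, meaning protection from cell death, of at least 50% relative to plate controls; inactive = activation below 50%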;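 note: necroptosis triggered by 40 ng/mL TNF-alpha added together with compound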
EBV gp42 inh – EBV gp42 inhibition; Q1HVG2; inhibition, % (tested at 21.74 µM); actives 0.42% (n = 220,000); Fluorescence polarization binding assay, mP read-out; in the data active = inhibition above about 50%
Target sequence (Q1HVG2 whole entry, looked up): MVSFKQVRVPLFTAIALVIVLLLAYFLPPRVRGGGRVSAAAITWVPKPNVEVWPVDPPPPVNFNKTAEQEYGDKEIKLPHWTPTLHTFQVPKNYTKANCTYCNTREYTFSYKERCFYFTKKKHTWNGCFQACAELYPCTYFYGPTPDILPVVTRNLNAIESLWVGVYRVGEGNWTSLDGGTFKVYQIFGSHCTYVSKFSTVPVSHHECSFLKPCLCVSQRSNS
L929 necroptosis – blocks zVAD induced death of L929 cells. viability rescue, % at 10 µM. L929 zVAD necroptosis rescue, ATP luminescence, 24 h; with zVAD 60 µM. actives 0.38% (n = 220,000);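 active = activation, scaled between plate controls, above about 75%, limit read from the data; inactive = activation under that limit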;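 note: 0% = zVAD with DMSO and 100% = DMSO alone without zVAD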
* hit, by the source's call; . = not tested or not shown; ! = a repeat was not active; [ ] = another dose, or the depositor's remark. Rows were chosen to be rich in hits. Some 1.2% of all compounds tested hit in one or more screens of this group.

SMILES	eIF4E 4G PPI	TNF necrop inh	EBV gp42 inh	L929 necroptosis
CC(C)c1nc2sc3c(=O)n(N)cnc3c2c2c1COC(C)(C)C2	0	2	-27	0
O=C(O)CCCCCN1C(=O)/C(=C\c2cn(-c3ccccc3)nc2-c2cccs2)SC1=S	45*	-4	6	0
Cc1ccc(NC(=O)CSCc2ccc(F)cc2)cc1	12	53*	-14	0
CCc1ccc(NC(=S)Nc2ccc3[nH]c(=O)[nH]c3c2)cc1	-1	-5	-2	0
O=C(O)CSc1cc(C(=O)c2ccccc2O)cn2c(=O)c3c4c(sc3nc12)CCCC4	17	0	69*	0
CCOC(=O)c1ccc(N2C(=O)C3CC=CCC3C2=O)cc1 (stereo unspecified)	-8	-2	1	0
NNc1cc(C(=O)O)ccc1Cl	-3	1	-10	1
COc1cccc2c1OCC/C2=N\NC(=O)C(C)Oc1ccc([N+](=O)[O-])cc1 (stereo unspecified)	5	0	-4	11
O=C(c1ccco1)[C@@H]1[C@@H]2C(=O)N(c3ccc(Br)cc3)C(=O)[C@@H]2C2c3ccccc3C=CN21 (stereo partly specified)	.	-1	.	-1
O=C(Nc1cccc2ccccc12)c1ccc(Br)o1	47*	-1	-18	0
Cn1cc(/C=C2\SC(=O)NC2=S)c2ccccc21	-5	-1	72*	14
CCCCNc1c(N)n(CC(C)C)c(=O)[nH]c1=O	-3	0	27	2
Clc1ccc(C2=NNC(=NCc3ccccc3)SC2)cc1	0	56*	6	73
CCCCOC(=O)CSc1nc(N)c(C#N)c(-c2ccc(OCC)cc2)c1C#N	-11	-2	-3	1
CCOC(=O)c1[nH]c2cc3c(cc2c1NC(=O)CN1CCN(CCO)CC1)OCO3	0	4	-24	1
COCCSc1ccccc1C(=O)Nc1ccc(Cl)cc1	2	1	-9	1
N#C/C(=C\c1ccncc1)c1nc2ccccc2o1	96*	-9	-4	-1
Cc1occc1-c1nnc(SCC(=O)c2ccc(Cl)cc2)n1C	-2	-1	-6	0
CC1(C)CC2=C(CO1)C(=S)NC(c1ccccc1)N2CC1CCCO1 (stereo unspecified)	95*	0	-6	0
Cc1ccc(C(C)C)c(OCc2nc(-c3nonc3N)no2)c1	53*	2	11	4
Cc1cc(N)ccc1N1CCCC1	45*[fluorescence artefact?]	-6	-15	1
COc1ccc(-n2c(C)cc(/C=C3/SC(=S)N(C)C3=O)c2C)cc1	0	2	61*	.
CCN(CC)CCNC(=O)c1ccc2c(c1)ncn2C1CCCCC1	-1	0	4	93*
COc1ccccc1N1CCN(S(=O)(=O)Cc2ccccc2Cl)CC1	31*	1	-13	0
CC(=O)/C(=C/c1ccccc1)C(=O)Nc1ccccc1C	0	-5	-13	-1
SMILES	eIF4E 4G PPI	TNF necrop inh	EBV gp42 inh	L929 necroptosis
CC1CCN(C(=O)c2ccc3c(Cl)c4c(nc3c2)CCCC4)CC1	82*	0	9	-1
CC(=O)Nc1ccc(NC(=S)NC(=O)c2ccc([N+](=O)[O-])cc2)cc1	1	2	0	1
O=C(O)CCN1C(=O)/C(=C/c2cn(-c3ccccc3)nc2-c2cccs2)SC1=S	30*	2	-196	1
CC(C)CCNC(=O)CCCOc1cc(=O)n(C)c2ccccc12	-3	-9	-6	3
O=C(NNc1cccc(Cl)n1)C1CC1	1	0	7	1
CC(=O)N(C)c1ccc(NC(=S)Nc2ccccc2)cc1	1	-1	5	0
O=C(O)CCSc1nnc(SCC(=O)NCC(F)(F)F)s1	56*	1	-9	0
N#Cc1cccc(NC(=O)CSc2ccccc2)c1	-4	4	-2	0
Cc1ccc2c(c1C)NC(C(=O)O)C1CC=CC21 (stereo unspecified)	61*!	.	87*!	.
OCCN(Cc1ccccc1)C(=S)Nc1ccc(Cl)cc1Cl	-1	2	2	-1
COc1ccc(NC(=O)CN2C(=O)/C(=C3\SC(=S)N(C4CCS(=O)(=O)C4)C3=O)c3ccccc32)cc1 (stereo unspecified)	7	-22	61*	0
CN(C)S(=O)(=O)c1cccc(NC(=S)N/N=C/c2ccc(O)c(O)c2O)c1	42*	-6	-6	-1
COc1ccc(Nc2nnc(-c3ccc(N4CCOCC4)c([N+](=O)[O-])c3)c3ccccc23)cc1	-8	-16	7	82*
CCOC(=O)c1cc(=O)[nH]c2ccccc12	-2	-1	-14	1
O=C(OCn1ncc(Br)c(Br)c1=O)c1ccccc1Cl	-29	-14	-1	44
CCN(CC)C(=O)CC(c1cc(OC)c(OC)c(OC)c1)c1c(OC)cc(OC)c2c(-c3ccccc3)cc(=O)oc12 (stereo unspecified)	34*	-4	99*	0
O=C(Oc1cccc2cccnc12)c1ccc(Br)o1	4	-1	1	-1
Cc1cc(N)ccc1-n1c(C)ccc1C	-5	1	-4	1
Cn1nc([N+](=O)[O-])c(C(C#N)c2nc3ccccc3n2C)c(Cl)c1=O (stereo unspecified)	0	-1	80*	2
COc1cccc(/C=C/C(=O)NCc2ccc(S(N)(=O)=O)cc2)c1	-2	1	-3	1
CN(Cc1ccccc1NS(=O)(=O)c1ccc2ccccc2c1)C1CCCCC1	1	-1	-11	-1
CC(C)(C)c1[nH]nc2c1C(c1ccc(OC(=O)c3ccco3)cc1)C(C#N)=C(N)O2 (stereo unspecified)	43*	-4	23	-1
CCN1CCc2c(sc(N)c2C#N)C1	1	-1	-4	0
CCN(CC)C(=O)CC(c1cc(OC)c(OC)c(OC)c1)c1c(OC)cc(OC)c2ccc(=O)oc12 (stereo unspecified)	-3	0	-22	0
N#Cc1c(N)sc(=S)c2c1CCN(Cc1ccccc1)C2	-17	.	84*	.
O=C(CSc1nc2ncc(Cl)cc2[nH]1)N(Cc1ccccc1)C1CCS(=O)(=O)C1 (stereo unspecified)	5	1	3	2
Cc1cccc(C)c1OCC(C)N (stereo unspecified)	85*	3	0	-1
